The values below come from PubChem BioAssay (EPA / NIEHS).

Records with an inconclusive call do not appear. Activity calls are given as the source filed them. The calls were made as follows, unless noted: active = hit-call score of the fitted dose curve at least 0.9, where 1 is the maximum; inactive = score below 0.9.

Read-out in one assay: CD69, CD69 (gene 969)
The experiment in a line: BSK_SAg_CD69: BioMAP Diversity Plus: SAg Assay for CD69 Biomarker Activity (AID 2283089).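 As to AC50: cell surface CD69 protein quantified by ELISA with fluorescence detection.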 The settings on record: primary human HUVEC with PBMC; actives raise or lower the signal. Summed up:
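Primary human vascular co-culture (umbilical vein endothelium with peripheral blood mononuclear cells) exposed to test chemical for 24 h. CD69 levels quantified by fluorescence ELISA; DMSO served as negative control for bidirectional fitting.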

Read-out in assay [1]: Monocyte Chemoattractant Protein-1 (MCP1), CCL2 (gene 6347)
The experiment in a line: BSK_SAg_MCP1: BioMAP Diversity Plus: SAg Assay for Monocyte Chemoattractant Protein-1 (MCP1) Biomarker Activity (AID 2283090). To be noted: primary human HUVEC with PBMC; actives raise or lower the signal. The method, boiled down: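 MCP-1 levels in the endothelial–PBMC SAg co-culture were quantified by ELISA at 24 h post-dosing; both increases and decreases versus DMSO scored. Cytotoxicity monitored by SRB total protein in parallel cultures.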

Read-out in assay [2]: E-selectin (Homo sapiens) (UniProt P16581)
The experiment in a line: BSK_SAg_Eselectin: BioMAP Diversity Plus: SAg Assay for Eselectin Biomarker Activity (AID 2283091). The settings on record: primary human HUVEC with PBMC; actives raise or lower the signal. Summed up:
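Cell-surface E-selectin is read by ELISA at 24 h in the SAg co-culture of HUVEC and PBMC. Curves are fitted in both directions relative to DMSO. Parallel SRB total-protein staining tracks overt toxicity.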

Read-out in assay [3]: Monokine induced gamma interferon (MIG), CXCL9 (gene 4283)
The experiment in a line: BSK_SAg_MIG: BioMAP Diversity Plus: SAg Assay for Monokine induced gamma interferon (MIG) Biomarker Activity (AID 2283092). The settings on record: primary human HUVEC with PBMC; actives raise or lower the signal. Summed up:
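Endothelial cells and PBMC were co-cultured, exposed to test chemicals, and sampled 24 h later. MIG was measured by ELISA, and responses were fitted in both directions relative to DMSO.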

Assay [4] is described as follows: BSK_SAg_PBMCCytotoxicity: PBMC Cytotoxicity Assessment in the BioMAP Diversity Plus: SAg Assay (AID 2283093).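 Also: PBMC viability measured as Alamar Blue reduction fluorescence at 546/580 nm; fitted both ways against DMSO so a hit may be loss or gain of signal.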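 As to AC50: PBMC superantigen activated with SEB plus TSST-1 one hour after compound addition.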 The settings on record: primary human HUVEC with PBMC. The method, boiled down: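 HUVEC/PBMC co-culture; PBMC exposed to chemical 1 h before SEB and TSST-1 activation (20 ng/mL each), incubated 90 h, then Alamar Blue 6 h, fluorescence 546/580 nm. Bidirectional fit versus DMSO baseline.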

Read-out in assay [5]: Interleukin-8 (IL8), CXCL8 (gene 3576)
The assay is described as follows: BSK_SAg_IL8: BioMAP Diversity Plus: SAg Assay for Interleukin-8 (IL8) Biomarker Activity (AID 2283094). To be noted: primary human HUVEC with PBMC; actives raise or lower the signal. The method, boiled down: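 In this co-culture of human umbilical vein endothelium with peripheral blood mononuclear cells, IL-8 is assayed by ELISA at 24 h. DMSO serves as baseline for bidirectional curve fitting.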

The nature of assay [6]: BSK_SAg_Proliferation: Cell Proliferation Assessment in the BioMAP Diversity Plus: SAg Assay (AID 2283095).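 Also: relative cell number as total protein by SRB absorbance in sub-confluent culture.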 The settings on record: primary human HUVEC with PBMC. The method, boiled down:
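Readout is SRB-stained protein (560 nm) in a primary human HUVEC and PBMC co-culture; sub-confluent cultures are read at 96 h. Activity is fitted bidirectionally using DMSO as baseline.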

Assay [7] is described as follows: BSK_SAg_SRB: Viability Assessment in the BioMAP Diversity Plus: SAg Assay (AID 2283096).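 Also: cells read one day after compound addition; hits may be either gain or loss of signal compared with DMSO.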 The settings on record: primary human HUVEC with PBMC. Summed up: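 Human umbilical vein endothelial cells co-cultured with PBMC, read 24 h after compound dosing. Total protein measured by sulforhodamine B staining (0.1% SRB after 10% TCA fixation, absorbance 560 nm); bidirectional fit versus DMSO baseline.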

The target in assay [8] is human CYP19A1, CYP19A1 (gene 1588) (UniProt P11511). The assay is described as follows: NVS_ADME_hCYP19A1: NovaScreen (NVS) CYP450-related Enzyme Activity (ADME) Assay for human CYP19A1 (AID 2283098; active = hit-call score of the fitted dose curve at least 0.9, where 1 is the maximum;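 as to AC50: potency for inhibitors seen as loss of fluorescent enzyme signal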). The method, boiled down:
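Recombinant enzyme in a cell-free format, read 0.5 h after dosing by fluorescence from a fluorogenic substrate. Loss of signal was fitted against acetonitrile as baseline. Primary screen in duplicate at 10 uM, actives then tested in concentration series.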

In assay [9] the target is human CYP2C9, CYP2C9 (gene 1559) (UniProt P11712). The experiment in a line: NVS_ADME_hCYP2C9: NovaScreen (NVS) CYP450-related Enzyme Activity (ADME) Assay for human CYP2C9 (AID 2283108; active = hit-call score of the fitted dose curve at least 0.9, where 1 is the maximum). Summed up: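 Recombinant human CYP2C9 expressed in SF9 cells, fluorogenic substrate, fluorescence read 0.75 h after dosing. Chemicals first run in duplicate at 10 uM, with actives followed in concentration series; loss of signal versus acetonitrile baseline.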

The target of assay [10] is Cytochrome P450 2C19 (Homo sapiens) (UniProt P33261). The assay is described as follows: NVS_ADME_hCYP2C19: NovaScreen (NVS) CYP450-related Enzyme Activity (ADME) Assay for human CYP2C19 (AID 2283113; active = hit-call score of the fitted dose curve at least 0.9, where 1 is the maximum;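 also: potency for inhibition seen as loss of fluorescent signal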). The method, boiled down: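 Compounds first screened in duplicate at 10 uM, then confirmed in concentration series. Insect-cell-expressed human CYP2C19 turned over a fluorogenic substrate, and fluorescence was read after 1 h. Inhibition taken as signal loss relative to acetonitrile.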

The target of assay [11] is human CYP2B6, CYP2B6 (gene 1555) (UniProt P20813). The experiment in a line: NVS_ADME_hCYP2B6: NovaScreen (NVS) CYP450-related Enzyme Activity (ADME) Assay for human CYP2B6 (AID 2283101; active = hit-call score of the fitted dose curve at least 0.9, where 1 is the maximum). The method, boiled down: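 Cell-free recombinant enzyme assay with a fluorogenic substrate; fluorescence intensity read 1 hour after dosing. Loss of signal relative to acetonitrile negative control indicates inhibition. Primary screen run in duplicate at 10 uM, actives then tested in concentration series.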

Assay [12] deals with Cytochrome P450 2C18 (Homo sapiens) (UniProt P33260). The experiment in a line: NVS_ADME_hCYP2C18: NovaScreen (NVS) CYP450-related Enzyme Activity (ADME) Assay for human CYP2C18 (AID 2283103). Summed up: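 Cell-free recombinant human CYP2C18 with fluorogenic substrate; fluorescence intensity read 0.5 h after dosing. Single-point screen at 10 uM in duplicate, then concentration-response up to 20 uM; loss of signal fitted against acetonitrile baseline.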

The target in assay [13] is human CYP4F12, CYP4F12 (gene 66002) (UniProt Q9HCS2). The experiment in a line: NVS_ADME_hCYP4F12: NovaScreen (NVS) CYP450-related Enzyme Activity (ADME) Assay for human CYP4F12 (AID 2283111; active = hit-call score of the fitted dose curve at least 0.9, where 1 is the maximum). The method, boiled down: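 Cell-free fluorescence assay of recombinant human CYP4F12 activity on a specific substrate, read 0.5 h after dosing. Primary screen in duplicate at 10 uM, then concentration series for actives; loss of signal fitted against acetonitrile negative control.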

In assay [14] the target is human CYP2J2, CYP2J2 (gene 1573) (UniProt P51589). The assay is described as follows: NVS_ADME_hCYP2J2: NovaScreen (NVS) CYP450-related Enzyme Activity (ADME) Assay for human CYP2J2 (AID 2283106; active = hit-call score of the fitted dose curve at least 0.9, where 1 is the maximum). The method, boiled down:
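Cell-free assay of recombinant CYP2J2 with a fluorogenic substrate, read 1 h after dosing; loss of signal versus acetonitrile. Primary screen at 10 uM in duplicate, then concentration-response up to 20 uM for chemicals passing threshold (e.g., 30% inhibition).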

The target in assay [15] is human CYP1A1, CYP1A1 (gene 1543) (UniProt P04798). The experiment in a line: NVS_ADME_hCYP1A1: NovaScreen (NVS) CYP450-related Enzyme Activity (ADME) Assay for human CYP1A1 (AID 2283100; active = hit-call score of the fitted dose curve at least 0.9, where 1 is the maximum). The method, boiled down:
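Chemicals were first tested in duplicate at 10 uM, and those passing a 30% inhibition threshold were rerun as concentration series topping at 20 uM. Fluorescence read-out of recombinant enzyme turnover after 1 h, relative to acetonitrile.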

Sequence of human CYP2C9, CYP2C9 (gene 1559) (P11712 whole entry, looked up): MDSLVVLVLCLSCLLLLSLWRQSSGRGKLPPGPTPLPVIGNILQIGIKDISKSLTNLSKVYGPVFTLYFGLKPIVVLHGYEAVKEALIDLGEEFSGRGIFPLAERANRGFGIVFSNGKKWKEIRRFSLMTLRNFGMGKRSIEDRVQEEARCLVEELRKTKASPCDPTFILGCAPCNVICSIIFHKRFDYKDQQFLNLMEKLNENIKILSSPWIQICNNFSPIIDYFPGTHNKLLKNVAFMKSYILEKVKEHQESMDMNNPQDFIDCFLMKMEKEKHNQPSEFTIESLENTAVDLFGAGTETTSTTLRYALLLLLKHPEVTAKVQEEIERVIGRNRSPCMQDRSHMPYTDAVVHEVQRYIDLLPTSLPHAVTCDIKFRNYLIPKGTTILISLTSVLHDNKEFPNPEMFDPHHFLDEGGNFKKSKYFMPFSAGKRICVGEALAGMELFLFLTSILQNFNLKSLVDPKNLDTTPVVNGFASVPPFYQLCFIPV
Sequence of E-selectin (Homo sapiens) (P16581 whole entry, looked up): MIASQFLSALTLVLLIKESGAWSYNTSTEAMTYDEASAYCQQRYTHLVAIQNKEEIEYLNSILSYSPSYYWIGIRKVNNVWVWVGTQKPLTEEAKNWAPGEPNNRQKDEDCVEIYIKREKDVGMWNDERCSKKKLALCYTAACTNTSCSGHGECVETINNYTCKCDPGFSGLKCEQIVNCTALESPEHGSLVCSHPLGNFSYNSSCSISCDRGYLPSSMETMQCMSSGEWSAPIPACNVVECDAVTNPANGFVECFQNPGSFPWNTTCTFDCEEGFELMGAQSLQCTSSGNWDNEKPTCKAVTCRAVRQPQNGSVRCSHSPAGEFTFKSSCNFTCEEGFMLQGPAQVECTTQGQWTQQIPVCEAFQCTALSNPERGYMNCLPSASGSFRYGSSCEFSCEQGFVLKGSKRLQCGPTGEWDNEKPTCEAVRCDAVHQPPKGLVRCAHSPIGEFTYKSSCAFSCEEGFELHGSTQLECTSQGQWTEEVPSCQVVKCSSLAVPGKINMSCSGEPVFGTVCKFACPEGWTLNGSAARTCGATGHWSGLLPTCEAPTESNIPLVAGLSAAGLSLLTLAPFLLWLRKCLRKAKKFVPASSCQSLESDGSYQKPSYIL
Sequence of Cytochrome P450 2C18 (Homo sapiens) (P33260 whole entry, looked up): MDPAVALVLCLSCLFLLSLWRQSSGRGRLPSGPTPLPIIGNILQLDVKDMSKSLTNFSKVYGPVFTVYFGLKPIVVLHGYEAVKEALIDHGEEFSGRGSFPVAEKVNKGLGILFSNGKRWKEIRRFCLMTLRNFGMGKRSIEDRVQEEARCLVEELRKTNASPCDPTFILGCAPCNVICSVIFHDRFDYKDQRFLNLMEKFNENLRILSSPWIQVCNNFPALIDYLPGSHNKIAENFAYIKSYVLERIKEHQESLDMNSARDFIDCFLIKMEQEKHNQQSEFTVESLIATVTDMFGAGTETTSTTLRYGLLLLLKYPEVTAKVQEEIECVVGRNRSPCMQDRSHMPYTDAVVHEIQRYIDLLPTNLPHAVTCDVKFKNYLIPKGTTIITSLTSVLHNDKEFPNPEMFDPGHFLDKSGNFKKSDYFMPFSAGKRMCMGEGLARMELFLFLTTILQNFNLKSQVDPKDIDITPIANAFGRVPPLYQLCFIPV
Sequence of human CYP19A1, CYP19A1 (gene 1588) (P11511 whole entry, looked up): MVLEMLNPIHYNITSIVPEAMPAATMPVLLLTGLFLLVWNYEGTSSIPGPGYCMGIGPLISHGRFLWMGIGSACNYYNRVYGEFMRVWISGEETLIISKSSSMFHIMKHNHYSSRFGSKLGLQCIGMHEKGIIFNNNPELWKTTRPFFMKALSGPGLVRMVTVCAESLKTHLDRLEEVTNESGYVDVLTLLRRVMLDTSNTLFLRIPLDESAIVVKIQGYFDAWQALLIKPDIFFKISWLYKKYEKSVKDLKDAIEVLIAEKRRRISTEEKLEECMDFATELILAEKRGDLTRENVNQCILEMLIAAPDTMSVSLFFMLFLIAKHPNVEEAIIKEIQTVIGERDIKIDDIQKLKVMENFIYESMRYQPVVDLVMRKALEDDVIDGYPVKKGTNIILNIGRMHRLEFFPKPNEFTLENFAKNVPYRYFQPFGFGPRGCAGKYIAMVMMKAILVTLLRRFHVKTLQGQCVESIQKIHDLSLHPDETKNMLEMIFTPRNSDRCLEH
Sequence of human CYP2B6, CYP2B6 (gene 1555) (P20813 whole entry, looked up): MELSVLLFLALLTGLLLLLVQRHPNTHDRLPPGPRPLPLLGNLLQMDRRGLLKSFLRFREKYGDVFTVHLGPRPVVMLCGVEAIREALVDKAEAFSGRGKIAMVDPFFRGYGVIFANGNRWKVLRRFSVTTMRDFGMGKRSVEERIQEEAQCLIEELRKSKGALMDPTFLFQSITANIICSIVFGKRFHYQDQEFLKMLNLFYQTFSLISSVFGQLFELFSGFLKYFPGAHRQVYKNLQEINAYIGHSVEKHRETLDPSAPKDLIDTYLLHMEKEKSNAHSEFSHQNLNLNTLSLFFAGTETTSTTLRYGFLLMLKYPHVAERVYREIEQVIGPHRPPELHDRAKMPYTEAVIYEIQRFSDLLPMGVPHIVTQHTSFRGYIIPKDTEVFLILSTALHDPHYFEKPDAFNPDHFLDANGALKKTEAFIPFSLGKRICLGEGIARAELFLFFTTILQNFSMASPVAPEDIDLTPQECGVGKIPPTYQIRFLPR
Sequence of human CYP4F12, CYP4F12 (gene 66002) (Q9HCS2 whole entry, looked up): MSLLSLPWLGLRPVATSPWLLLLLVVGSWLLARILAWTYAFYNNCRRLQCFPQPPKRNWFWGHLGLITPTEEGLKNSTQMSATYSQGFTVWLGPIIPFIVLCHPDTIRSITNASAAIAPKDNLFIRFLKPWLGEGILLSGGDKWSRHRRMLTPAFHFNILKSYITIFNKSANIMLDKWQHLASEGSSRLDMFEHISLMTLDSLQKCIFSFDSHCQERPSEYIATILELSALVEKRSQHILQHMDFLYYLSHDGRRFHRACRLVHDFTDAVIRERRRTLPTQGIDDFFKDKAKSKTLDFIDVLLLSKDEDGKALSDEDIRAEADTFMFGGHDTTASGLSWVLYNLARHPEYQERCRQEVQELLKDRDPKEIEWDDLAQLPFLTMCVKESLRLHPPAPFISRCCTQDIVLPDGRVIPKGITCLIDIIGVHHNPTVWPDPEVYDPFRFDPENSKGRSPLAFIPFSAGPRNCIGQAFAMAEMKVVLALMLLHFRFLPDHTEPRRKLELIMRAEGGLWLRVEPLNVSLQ
Sequence of human CYP2J2, CYP2J2 (gene 1573) (P51589 whole entry, looked up): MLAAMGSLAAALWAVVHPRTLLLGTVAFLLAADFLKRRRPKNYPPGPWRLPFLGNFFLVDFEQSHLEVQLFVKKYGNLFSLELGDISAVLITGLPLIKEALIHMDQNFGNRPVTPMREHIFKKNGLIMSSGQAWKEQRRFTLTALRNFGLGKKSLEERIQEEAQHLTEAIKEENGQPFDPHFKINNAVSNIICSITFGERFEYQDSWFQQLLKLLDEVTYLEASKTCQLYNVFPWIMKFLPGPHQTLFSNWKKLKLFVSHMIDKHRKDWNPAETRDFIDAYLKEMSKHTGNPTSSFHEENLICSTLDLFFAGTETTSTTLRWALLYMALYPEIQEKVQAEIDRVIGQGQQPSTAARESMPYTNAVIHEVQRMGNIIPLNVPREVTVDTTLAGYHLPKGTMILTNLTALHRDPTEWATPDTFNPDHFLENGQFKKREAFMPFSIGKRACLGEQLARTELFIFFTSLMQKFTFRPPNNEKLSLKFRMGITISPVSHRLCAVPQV
Sequence of human CYP1A1, CYP1A1 (gene 1543) (P04798 whole entry, looked up): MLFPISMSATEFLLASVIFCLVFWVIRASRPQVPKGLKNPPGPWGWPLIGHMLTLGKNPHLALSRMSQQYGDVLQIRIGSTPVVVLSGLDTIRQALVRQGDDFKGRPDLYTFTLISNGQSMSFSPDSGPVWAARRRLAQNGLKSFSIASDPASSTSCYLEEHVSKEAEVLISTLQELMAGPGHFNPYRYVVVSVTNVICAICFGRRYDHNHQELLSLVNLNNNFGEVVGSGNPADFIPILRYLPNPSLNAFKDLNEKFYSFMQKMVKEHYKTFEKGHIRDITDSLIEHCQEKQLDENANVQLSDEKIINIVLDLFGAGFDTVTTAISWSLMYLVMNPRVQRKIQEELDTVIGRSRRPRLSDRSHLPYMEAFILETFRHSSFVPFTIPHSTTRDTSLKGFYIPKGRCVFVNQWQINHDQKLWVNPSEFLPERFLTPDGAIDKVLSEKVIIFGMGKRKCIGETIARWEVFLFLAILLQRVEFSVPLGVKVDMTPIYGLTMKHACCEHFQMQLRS

On to `CCNC(=O)NC(=O)C(C#N)=NOC`, for which the outcome with CD69, CD69 (gene 969) is “inactive”; in assay [1] it was “inactive”; in assay [2], “inactive”; in [3], “inactive”; in assay [4], “inactive”; in [5] it was “inactive”. For the same molecule, the result in assay [6] and in assay [7] was inactive.

With `N#Cc1c(Cl)cccc1Cl`, the outcome is “inactive” in the assay with CD69, CD69 (gene 969); “inactive” in assay [1]; “inactive” in assay [2]; “inactive” in assay [3]; “inactive” in [4]; “inactive” in [5]. Also, the outcome in assay [6] and in assay [7] was inactive.

Turning to `CC(C)=CC1C(C(=O)OCc2coc(Cc3ccccc3)c2)C1(C)C` (stereo not given), the AC50 with CD69, CD69 (gene 969) was 11.4 µM (active); in assay [1] it was 20 µM (active); in assay [2], 16.6 µM (active); in assay [4], 5.08 µM (active); in assay [5], 12.7 µM (active); in assay [6], 15.7 µM (active). Besides, the results for the half-maximal activity concentration (AC50) in [8], in assay [9] and in assay [10] were 0.444 µM (active), 5.84 µM (active) and 8.7 µM (active), respectively. The result in assay [3] and in assay [7] was inactive.

Turning to `CCCN(CC)CC1COC2(CCC(C(C)(C)C)CC2)O1` (stereo not given), the outcome is “inactive” with CD69, CD69 (gene 969); “inactive” in assay [1]; “inactive” in assay [3]; “inactive” in assay [7]; “inactive” in assay [9]. Also, the concentration at half-maximal activity (AC50) in assay [2] was 12.9 µM (active); in assay [4], 12.2 µM (active); in assay [5] it was 12.1 µM (active); in assay [6], 6.99 µM (active).

Consider `CCOc1nc(C(Cl)(Cl)Cl)ns1`, for which the outcome with CD69, CD69 (gene 969) is “inactive”; in [1], “inactive”; in assay [3], “inactive”; in assay [4] it was “inactive”; in assay [5], “inactive”; in [6], “inactive”. The outcome in assay [7] was inactive. The half-maximal activity concentration (AC50) in assay [2] is 13.3 µM (active).

Regarding `Cc1cc(C)nc(Nc2ccccc2)n1`, the outcome with CD69, CD69 (gene 969) was “inactive”; in assay [1] it was “inactive”; in assay [3] it was “inactive”; in [6], “inactive”; in assay [7], “inactive”. For the same molecule, the concentration at half-maximal activity (AC50) in [2] is 20 µM (active); in assay [4], 7.57 µM (active); in [5], 13.8 µM (active).

As for `CCCCC(O)(Cn1cncn1)c1ccc(Cl)cc1Cl` (stereo not given), the outcome in the assay with CD69, CD69 (gene 969) was “inactive”; in assay [1], “inactive”; in assay [3] it was “inactive”; in assay [4], “inactive”; in assay [5], “inactive”; in assay [7] it was “inactive”. The AC50 in assay [2] was 22.5 µM (active); in [6] it was 29.9 µM (active); in assay [11], 1.07 µM (active); in assay [12] it was 1.59 µM (active); in assay [9] it was 0.554 µM (active); in assay [13], 2.52 µM (active). The concentration at half-maximal activity (AC50) in assay [10] was 0.426 µM (active).

With `COCc1cnc(C2=NC(C)(C(C)C)C(=O)N2)c(C(=O)O)c1` (stereo not given), the outcome with CD69, CD69 (gene 969) is “inactive”; in [1] it was “inactive”; in [2], “inactive”; in [3], “inactive”; in assay [4] it was “inactive”; in [5], “inactive”. The outcome in [6] and in [7] was inactive. For the same molecule, the concentration at half-maximal activity (AC50) in assay [14] is 3.83 µM (active).

Take `CC1(C)CON(Cc2ccccc2Cl)C1=O`: the outcome in the assay with CD69, CD69 (gene 969) is “inactive”; in assay [1], “inactive”; in assay [2], “inactive”; in assay [3] it was “inactive”; in [4], “inactive”; in assay [5], “inactive”. The outcome in assay [6] and in assay [7] was inactive.

Take `CC(C)NC(=O)N1CC(=O)N(c2cc(Cl)cc(Cl)c2)C1=O`: the outcome with CD69, CD69 (gene 969) is “inactive”; in assay [1], “inactive”; in assay [2], “inactive”; in assay [3], “inactive”; in assay [4] it was “inactive”; in assay [5], “inactive”. Further, the result in assay [6], in [7], in assay [8] and in assay [12] was inactive. For the same molecule, the concentration at half-maximal activity (AC50) in [15] is 5.48 µM (active); in assay [9] it was 4.01 µM (active); in assay [10] it was 2.06 µM (active).

The term AC50 denotes the concentration giving half of the maximal activity seen.
